According to PubChem BioAssay:
Calls of active or inactive are those of the source. Unless noted, how the calls were made is not given here.

How the values were obtained:
[1] = A549 cell viability effects, profiling panel, calcein-AM fluorescence, 48 h, basal (AID 1162); conditions: higher = more signal; further: test concentration not given here
[2] = adipocyte viability effects, profiling panel, cell-based, 3T3-L1 adipocytes, calcein-AM fluorescence, 48 h, basal (AID 1163); conditions: 3T3-L1 adipocytes viability, higher = more signal; further: test concentration not given here
[3] = HepG2 cell viability effects, profiling panel, calcein-AM fluorescence, 48 h, basal (AID 1164); conditions: higher = more signal; further: test concentration not given here
[4] = MM1S cell viability effects, profiling panel, calcein-AM fluorescence, 48 h, basal (AID 1165); conditions: higher = more signal;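 further: viability of MM1S multiple myeloma cells under basal unstimulated conditions; test concentration not given here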
[5] = basal RPMI8226 viability, no added stimulus, profiling panel, cell-based, calcein-AM fluorescence, 48 h, PK04 Diversity Set (AID 1166); conditions: RPMI8226 myeloma viability, higher = more signal;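 further: cells grown under basal conditions without added stimulus; test concentration not given here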
[6] = basal HepG2 mitochondrial membrane potential changes, profiling panel, cell-based, JC-1 fluorescence, 24 h, 100 nL compound (AID 1167); conditions: higher = more signal; further: test concentration not given here
[7] = basal 3T3-L1 adipocyte mitochondrial potential changes, profiling panel, cell-based, JC-1 fluorescence, 3T3-L1 adipocytes, 24 h, 100 nL compound (AID 1168); conditions: JC-1 mitochondrial fluorescence, higher = more signal, called active from +8 up or from −8 down; further: test concentration not given here
[8] = basal RPMI8226 mitochondrial membrane potential changes, profiling panel, cell-based, JC-1 fluorescence, 24 h, 100 nL compound (AID 1169); conditions: RPMI8226 myeloma, JC-1 mitochondrial potential fluorescence, higher = more signal; further: test concentration not given here
[9] = basal MM1S mitochondrial membrane potential changes, profiling panel, cell-based, JC-1 fluorescence, 24 h, 100 nL compound (AID 1170); conditions: higher = more signal; further: test concentration not given here
[10] = A549 lung cancer cell viability effects, profiling panel, resazurin fluorescence, 24 h, PK04 Diversity Set (AID 1171); conditions: higher = more signal, called active from +8 up or from −8 down; further: test concentration not given here
[11] = HepG2 liver cancer cell viability effects, profiling panel, resazurin fluorescence, 24 h, PK04 Diversity Set (AID 1172); conditions: higher = more signal; further: test concentration not given here
[12] = basal S. cerevisiae growth modulation, no modifier, primary screen, OD600, strain BY4716, 24 h, basal condition (AID 1173); conditions: OD600, 24 h, higher = more signal, called active from +8 up or from −8 down
[13] = MM1S myeloma cell viability, profiling panel, resazurin fluorescence, basal, 24 h, PK04 Diversity Set (AID 1174); conditions: higher = more signal, called active from +8 up or from −8 down;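 further: MM1S multiple myeloma cell line; test concentration not given here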
[14] = target: Dihydroorotate dehydrogenase (quinone), mitochondrial (Plasmodium falciparum (isolate 3D7)) (UniProt Q08210); assay: PfDHODH enzyme inhibitors, primary screen, biochemical, C-terminal His tag, absorbance 600 nm (AID 1175); conditions: DCIP absorbance 600 nm, higher = more signal, called active from +8 up or from −8 down;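 further: recombinant parasite enzyme with a five histidine tag at its C terminus; test concentration not given here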
[15] = P. aeruginosa biofilm formation inhibitors, primary screen, strain PAO1, LB-PBS medium, absorbance 600 nm (AID 1176); further: test concentration not given here; conditions: P. aeruginosa PAO1 growth/biofilm, A600, 12 h; higher = more signal
[16] = S. cerevisiae RM11-1a growth modifiers, primary screen, strain RM11-1a, OD600, basal, 24 h (AID 1177); conditions: OD600, 24 h, higher = more signal, called active from +8 up or from −8 down;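 further: cultures grown under basal conditions with no added stressor; test concentration not given here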
[17] = E. coli acrAB mutant growth effects, primary screen, E. coli filamentation inducers, strain DRC39, OD650, 24 h (AID 1178); conditions: higher = more signal, called active from +8 up or from −8 down;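 further: growth measured as culture turbidity by optical density at 650 nm; test concentration not given here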
[18] = E. coli acrAB mutant growth effects, primary screen, E. coli filamentation inducers, strain DRC39, OD650, 48 h (AID 1179);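 further: screen aims at cell division blockers that make cells filament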; conditions: E. coli DRC39 delta-acrAB growth, higher = more signal, called active from +8 up or from −8 down
[19] = RPMI8226 myeloma cell viability, profiling panel, resazurin fluorescence, basal, 24 h, PK04 Diversity Set (AID 1180); conditions: higher = more signal;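 further: RPMI8826 multiple myeloma cell line at 5000 cells per well; test concentration not given here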
[20] = target: E3 ubiquitin-protein ligase XIAP (Homo sapiens) (UniProt P98170); assay: XIAP binders, primary screen, biophysical, small-molecule microarray, fluorescence 635 nm (AID 1181); conditions: small-molecule microarray binding, higher = more signal;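 further: score merges 667 nm emission and signal to noise over triplicate slides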
Sequence of E3 ubiquitin-protein ligase XIAP (Homo sapiens) (P98170 whole entry, looked up): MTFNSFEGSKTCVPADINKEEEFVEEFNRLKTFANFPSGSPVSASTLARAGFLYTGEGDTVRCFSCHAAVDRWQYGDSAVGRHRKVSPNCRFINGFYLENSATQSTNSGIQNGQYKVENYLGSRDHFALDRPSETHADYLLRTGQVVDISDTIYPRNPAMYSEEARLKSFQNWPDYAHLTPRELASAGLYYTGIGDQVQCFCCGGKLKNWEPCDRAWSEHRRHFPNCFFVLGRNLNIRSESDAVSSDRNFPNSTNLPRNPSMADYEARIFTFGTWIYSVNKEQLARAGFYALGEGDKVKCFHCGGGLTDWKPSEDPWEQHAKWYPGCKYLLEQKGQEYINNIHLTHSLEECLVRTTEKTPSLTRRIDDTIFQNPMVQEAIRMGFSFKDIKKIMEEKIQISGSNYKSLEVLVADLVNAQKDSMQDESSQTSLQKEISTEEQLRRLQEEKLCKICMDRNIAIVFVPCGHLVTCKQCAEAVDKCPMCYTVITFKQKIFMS

Sequence of Dihydroorotate dehydrogenase (quinone), mitochondrial (Plasmodium falciparum (isolate 3D7)) (Q08210 whole entry, looked up): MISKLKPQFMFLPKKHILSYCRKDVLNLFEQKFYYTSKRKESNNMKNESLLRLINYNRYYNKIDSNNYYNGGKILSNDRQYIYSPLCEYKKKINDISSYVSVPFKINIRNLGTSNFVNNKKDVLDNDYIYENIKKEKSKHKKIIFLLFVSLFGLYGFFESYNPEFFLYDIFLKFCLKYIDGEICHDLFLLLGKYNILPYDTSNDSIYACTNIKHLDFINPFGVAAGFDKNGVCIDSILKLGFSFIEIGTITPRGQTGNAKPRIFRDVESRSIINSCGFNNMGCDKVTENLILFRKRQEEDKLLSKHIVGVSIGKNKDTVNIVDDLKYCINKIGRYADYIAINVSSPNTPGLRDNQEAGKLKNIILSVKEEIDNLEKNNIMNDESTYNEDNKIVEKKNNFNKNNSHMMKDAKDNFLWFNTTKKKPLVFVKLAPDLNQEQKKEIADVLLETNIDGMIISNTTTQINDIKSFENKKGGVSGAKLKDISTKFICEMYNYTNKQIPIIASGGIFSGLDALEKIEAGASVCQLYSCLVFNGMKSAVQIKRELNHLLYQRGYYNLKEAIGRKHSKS

NC(=O)[C@@]1(Cc2ccccc2)N=C(c2ccc(OCCCO)cc2)O[C@H]1c1ccccc1
z-score [1]: -0.611
z-score [2]: 0.422
z-score [3]: -0.373
z-score [4]: -0.13
z-score [5]: 0.0044
z-score [6]: -0.576
z-score [7]: 0.804 (inactive)
z-score [8]: -0.318
z-score [9]: 0.577
z-score [10]: -0.0671 (inactive)
z-score [11]: -0.815
z-score [12]: -1.05 (inactive)
z-score [13]: 0.597 (inactive)
composite z-score [14]: 0.842 (inactive)
z-score [15]: 0.466 (inactive)
z-score [16]: -0.541 (inactive)
z-score [17]: 1.54 (inactive)
z-score [18]: 0.915 (inactive)
z-score [19]: -0.0693
composite z-score [20]: 0.225

COc1cc(OC)c(C(O)C2C=CC3C(=O)NC(=O)C3N2Nc2ccccn2)cc1Br (stereo not given)
z-score [1]: 0.837
z-score [2]: -1.06
z-score [3]: 0.224
z-score [4]: -0.459
z-score [5]: -0.0109
z-score [6]: -0.866
z-score [7]: 0.0212 (inactive)
z-score [8]: 0.217
z-score [9]: 0.171
z-score [10]: -0.924 (inactive)
z-score [11]: -0.455
z-score [12]: -0.991 (inactive)
z-score [13]: -0.597 (inactive)
composite z-score [14]: 0.412 (inactive)
z-score [15]: 1.19 (inactive)
z-score [16]: 0.666 (inactive)
z-score [17]: -0.0857 (inactive)
z-score [18]: -0.512 (inactive)
z-score [19]: -0.195
composite z-score [20]: -0.0525

C=CCN1C(=O)[C@]2(O[C@H](CCO)[C@@H]([Si](C)(C)c3ccc(OC)cc3)[C@@H]2C)c2cc(N(C=O)c3ccccc3)ccc21
z-score [1]: -3.81
z-score [2]: 0.532
z-score [3]: -4.8
z-score [4]: -3.05
z-score [5]: -4.39
z-score [6]: -1.98
z-score [7]: -0.422 (inactive)
z-score [8]: -0.993
z-score [9]: -2.23
z-score [10]: -5.28 (inactive)
z-score [11]: -6
z-score [12]: 1.14 (inactive)
z-score [13]: -8.61 (active)
composite z-score [14]: 0.637 (inactive)
z-score [15]: 0.0245 (inactive)
z-score [16]: 3.98 (inactive)
z-score [17]: 1.72 (inactive)
z-score [18]: 0.905 (inactive)
z-score [19]: -6.23
composite z-score [20]: -0.0189

CC(c1ccccc1)C(O)C1C=CC2C(=O)N(C)C(=O)C2N1NC(=O)OC(C)(C)C (stereo not given)
z-score [1]: -0.431
z-score [2]: 0.173
z-score [3]: -0.527
z-score [4]: -0.391
z-score [5]: -0.347
z-score [6]: -0.741
z-score [7]: -0.439 (inactive)
z-score [8]: -0.104
z-score [9]: 0.772
z-score [10]: 0.866 (inactive)
z-score [11]: -0.67
z-score [12]: -0.424 (inactive)
z-score [13]: -0.267 (inactive)
composite z-score [14]: -0.14 (inactive)
z-score [15]: 0.903 (inactive)
z-score [16]: 0.732 (inactive)
z-score [17]: -0.182 (inactive)
z-score [18]: -0.339 (inactive)
z-score [19]: 0.15
composite z-score [20]: 0.184

COCCOC(=O)N1C(=O)[C@@]2(c3cc(C#Cc4ccc(OC)cc4)ccc31)[C@H](c1ccc(O)cc1)N1[C@H](c3ccccc3)[C@H](c3ccccc3)OC(=O)[C@H]1[C@@H]2C(=O)Nc1nc2ccccc2s1
z-score [1]: -0.738
z-score [2]: 0.967
z-score [3]: 0.0165
z-score [4]: -1.55
z-score [5]: -1.6
z-score [6]: -2.51
z-score [7]: -0.0239 (inactive)
z-score [8]: -0.71
z-score [9]: -1.34
z-score [10]: -0.838 (inactive)
z-score [11]: -0.719
z-score [12]: -0.442 (inactive)
z-score [13]: -0.72 (inactive)
composite z-score [14]: -0.455 (inactive)
z-score [15]: 0.819 (inactive)
z-score [16]: 0.363 (inactive)
z-score [17]: -0.184 (inactive)
z-score [18]: -0.0404 (inactive)
z-score [19]: -0.61
composite z-score [20]: 0.0345

O=C1C2C=CC(C(O)c3c(F)cccc3Cl)N(Nc3ccccc3F)C2C(=O)N1c1ccccc1 (stereo not given)
z-score [1]: -0.505
z-score [2]: -1.08
z-score [3]: -0.257
z-score [4]: 0.278
z-score [5]: -0.0072
z-score [6]: -1.03
z-score [7]: -0.217 (inactive)
z-score [8]: -0.277
z-score [9]: -0.298
z-score [10]: -0.103 (inactive)
z-score [11]: -0.269
z-score [12]: -0.796 (inactive)
z-score [13]: -0.819 (inactive)
composite z-score [14]: -0.303 (inactive)
z-score [15]: 0.447 (inactive)
z-score [16]: 0.824 (inactive)
z-score [17]: -0.0281 (inactive)
z-score [18]: 0.729 (inactive)
z-score [19]: -0.144
composite z-score [20]: -0.0749

NCCCCCNC(=O)[C@H]1C[C@H]2C(=O)N3CCC[C@H]3C(=O)N2[C@H]1c1ccc(O)cc1
z-score [1]: -0.246
z-score [2]: 0.339
z-score [3]: -0.0476
z-score [4]: -1.11
z-score [5]: -0.177
z-score [6]: -0.0181
z-score [7]: 0.0417 (inactive)
z-score [8]: -0.398
z-score [9]: 0.286
z-score [10]: -0.166 (inactive)
z-score [11]: -0.0962
z-score [12]: -0.0403 (inactive)
z-score [13]: -0.225 (inactive)
composite z-score [14]: -0.572 (inactive)
z-score [15]: 0.174 (inactive)
z-score [16]: -0.835 (inactive)
z-score [17]: -0.363 (inactive)
z-score [18]: -0.39 (inactive)
z-score [19]: -0.485
composite z-score [20]: 0.247

CC(C)[Si](C#CCCCC#N)(O[C@H](c1ccccc1)c1cn(Cc2cccc(Cl)c2)nn1)C(C)C
z-score [1]: -1.13
z-score [2]: -0.75
z-score [3]: -0.626
z-score [4]: -0.883
z-score [5]: -4.19
z-score [6]: 6.65
z-score [7]: -0.108 (inactive)
z-score [8]: -0.882
z-score [9]: -1.56
z-score [10]: 0.268 (inactive)
z-score [11]: 0.36
z-score [12]: -0.718 (inactive)
z-score [13]: 0.109 (inactive)
composite z-score [14]: 0.369 (inactive)
z-score [15]: 1.25 (inactive)
z-score [16]: -0.358 (inactive)
z-score [17]: -0.0251 (inactive)
z-score [18]: -0.203 (inactive)
z-score [19]: -0.701
composite z-score [20]: 0.149

COc1ccc(C(=O)Nc2ccc(CN3C(=O)[C@]4(O[C@H](CC(=O)N5CCC[C@H]5CO)[C@@H]([Si](C)(C)c5ccc(OC)cc5)[C@@H]4C)c4ccccc43)cc2)cc1
z-score [1]: -1.14
z-score [2]: 0.362
z-score [3]: -4.53
z-score [4]: -2.83
z-score [5]: -4.35
z-score [6]: -2.48
z-score [7]: -0.0307 (inactive)
z-score [8]: -1.09
z-score [9]: -2.1
z-score [10]: -1.98 (inactive)
z-score [11]: -1.79
z-score [12]: 0.082 (inactive)
z-score [13]: -2.05 (inactive)
composite z-score [14]: -2.56 (inactive)
z-score [15]: 0.0245 (inactive)
z-score [16]: 0.557 (inactive)
z-score [17]: -0.0895 (inactive)
z-score [18]: -0.381 (inactive)
z-score [19]: -4.49
composite z-score [20]: -0.361
